Source: ChEMBL document CHEMBL3988442, “University of Dundee, Small-Polar-MMV Screening Library” (2021)
Out of some 53,000 compounds screened, about 900 (1.7%) showed an effect of 50% or more. Many of the other results were omitted from the sample, so strong results are more common in it than they were.

System: Mycobacterium tuberculosis
Assay: Cornell - Phenotypic assay to identify agents that inhibit growth of Mycobacterium tuberculosis
Assay type: functional
Design: scale not given: direction of the effect not stated beside the values
Conditions: 10 mM as filed; unlikely as a test dose

SMILES	Percent Effect [%]
Cc1cc(F)ccc1N1CCC(N2C[C@@H](CN(C)C)[C@@H](CO)C2)CC1	20.05
COc1ccc(CNCCc2ccn(-c3ccccc3)n2)cc1O	107.6
Cc1nc[nH]c1CN1CCN(C(=O)C2(C)CC2)[C@H]2CS(=O)(=O)C[C@H]21	10.63
Cc1csc2nc3n(c(=O)c12)CCN(Cc1c[nH]cn1)CC3.Cl	-9.915
Cc1ccc(OCCCNC(=O)C2(C)CC(=O)N3C=CC=CC3=N2)cc1 (centres undefined)	45.74
CCc1ncc(S(C)(=O)=O)c(C2CCCNC2)n1 (centres undefined)	21.49
COc1ccc(C2CC(=O)Nc3nc(N4CCOCC4)sc32)c(OC)c1 (centres undefined)	45.08
Cc1ccc(-c2cc(C(F)(F)F)nc(N3CCOCC3)n2)s1	4.079
O=C(c1cccnc1)N1CCc2[nH]nc(Nc3ccccc3)c2C1	46.76
COc1ccccc1C1CC(=O)Nc2c1c(=O)[nH]n2C(C)C (centres undefined)	7.683
Cl.NC1CCc2nc(-c3cccnc3)nc(Nc3ccc(F)cc3)c2C1 (centres undefined)	98.04
CN(C(=O)NC1CC1)C1CCN(c2ccc(Cl)cc2)CC1	17.37
Cc1noc(C)c1CN1CCC(c2nnc(Cn3cccn3)n2C)CC1	16.69
Oc1cc(C2CCCCN2Cc2cccs2)nc(-c2ccccn2)n1 (centres undefined)	21.14
CS(=O)(=O)c1snnc1C1CCN(Cc2cccc(O)c2)CC1	-3.307
CSc1[nH]c(=O)c(C(=O)N2CCCC2c2cccs2)cc1C#N (centres undefined)	17.36
CCCC(=O)NCCc1cc(NC)nc(-c2ccccn2)n1	8.218
COc1cc(C2(C(=O)N3CCCC(n4cncn4)C3)CC2)ccc1C (centres undefined)	9.425
CNC(=O)c1cccc(CC2COCCN(Cc3ccsc3)C2)n1 (centres undefined)	-5.574
CC1c2ccc(F)cc2CCN1C(=O)c1nc(=O)[nH][nH]1 (centres undefined)	10.03
CC(C)(C)c1noc(CN2CCCc3cc(OC(F)(F)F)ccc32)n1	12.22
COCCNC(=O)N1CCCC(COc2ccccc2)C1 (centres undefined)	32.08
O=C(O)C(F)(F)F.O=C(O)C(F)(F)F.c1cncc(-c2ccc3c(c2)CCC32CCN(Cc3nccs3)CC2)c1	61.89
CCC(=O)Nc1ccc(F)c(S(=O)(=O)NC(C)(C)C)c1	-2.357
CS(=O)(=O)N1CCC(CNc2cc(Cl)ccc2C#N)CC1	-6.261
CCN1CCn2c(C)cnc2C12CCN(C(=O)C(C)C)CC2.O=C(O)C(F)(F)F.O=C(O)C(F)(F)F	14.47

SMILES	Percent Effect [%]
CCOC(=O)Cn1nnnc1-c1ccccc1	99.52
CC(=O)N1CCC[C@@H](NCc2c[nH]c3ccccc23)[C@@H]1c1ccc(C)s1.Cl	66.32
COc1c(CNCC(O)c2ccccc2F)c(C(C)C)nn1C (centres undefined)	-39.06
CS(=O)(=O)NCC1Cc2ccccc2O1 (centres undefined)	-12.85
COCc1nc(CNc2cccc(-c3csc(C)n3)c2)cs1	38.18
COCCN1CCN(S(=O)(=O)c2ccccc2)Cc2cccnc21.O=C(O)C(F)(F)F	12.13
Cn1nc(CN2CCCC2)c2c1CN(c1cnccn1)CC2.O=C(O)C(F)(F)F.O=C(O)C(F)(F)F	-1.06
CC(Cn1cccn1)NCc1csc2c1CCCC2 (centres undefined)	-0.7044
Cc1cc(C)n(C2CCN(S(=O)(=O)N3CCOCC3)CC2)n1	-10.91
COC(=O)Cc1cn2cc(C(F)(F)F)ccc2n1	-22.96
O=C(NCc1ccccc1)NCc1nc(-c2ccncc2)n[nH]1	13.27
COc1ccccc1CC(=O)NC(C)c1nc2cccnc2n1C(C)C (centres undefined)	-9.677
O=C(CCc1ccco1)Nc1cc(C(F)(F)F)c[nH]c1=O	7.769
Cc1nc2c(Nc3ccc(C#N)cc3)nc(N)nc2n1C	2.918
O=C(N1CCOCC1)[C@@]12CCO[C@@H]1CCN(C1CCCCC1)C2.O=C(O)C(F)(F)F	-10.99
C/N=C1/c2cc3cc(OC)ccc3n2CCN1Cc1ccccc1.Cl	57.78
CCCS(=O)(=O)N1CCN(Cc2ccco2)CC1.O=C(O)C(=O)O	-8.655
O=C(c1cncs1)N1CCC(c2cnccn2)CC1	7.442
CN(CC(=O)Nc1ccon1)S(=O)(=O)c1cc(Cl)ccc1Cl	-21.56
CC(NC(=O)OC(C)(C)C)c1nnc(S(=O)(=O)Cc2ccccc2Cl)o1 (centres undefined)	105.8
CCCN1C[C@H]2CC[C@@H]1CN(Cc1cccc(-n3cccn3)c1)C2	9.471
O=C(c1ncccn1)N1C[C@@H]2CC[C@H](Oc3cccc(F)c3)[C@@H]2C1	15.44
Cc1ccccc1CC1(CO)CCCN(c2ncncc2C(C)C)C1 (centres undefined)	81.01
Cc1csc(Nc2cc(C3CN(c4ccncn4)C3)nc(C)n2)n1	23.54
CC(C)c1cc(CN(C)C(=O)CN2CCNC2=O)no1	-1.518
COc1ccc(F)c(-c2ncccc2NC(=O)C(C)C)c1	-36.39

SMILES	Percent Effect [%]
CC1CCC(NS(=O)(=O)CC(=O)Nc2ccccc2N2CCCC2)CC1 (centres undefined)	81.68
Cc1ccc(CN2CCC3(CC2)NC(=O)CC3c2ccccc2)s1.O=C(O)C(F)(F)F (centres undefined)	1.118
Cc1cn2c(n1)CCC(NC(=O)c1[nH]nc(C)c1Br)C2 (centres undefined)	-35.87
CCn1ncc2c1CCCC2NCc1cccc2c1OCO2 (centres undefined)	-8.826
COc1ccc(N2CCN(C(=O)COc3c(C)occc3=O)CC2)cc1	55.27
COC(=O)C(CCSC)NC(=O)Cc1c(C)nn(-c2ccccc2)c1C (centres undefined)	87.19
Cc1ccccc1CN1CCCC1c1cccc(Nc2nccs2)n1 (centres undefined)	44.82
COc1ccnc(N2CCc3ccc(OC(F)F)cc3C2)n1	105.8
Cc1nc(NC(=O)c2c(-n3cnnn3)sc3c2CCCC3)sc1C	19.43
CC(CCc1ccco1)NC(=O)Nc1cc(C(F)(F)F)c[nH]c1=O (centres undefined)	102.9
CCOc1cccc(COC(=O)c2cc(C)on2)n1	56.01
Cc1cc(C)n(CC2CCCN2C(=O)c2ccc3nnc(C)n3c2)n1 (centres undefined)	12.74
Cc1cc(NC(=O)C2CCN(c3nnc(C)c(C)c3C#N)CC2)no1	-12.4
Cc1cnn(CC2CCCCN2Cc2nc(N)c3ccccc3n2)c1 (centres undefined)	31.76
COC(=O)N1CCC(CNC(=O)C2CCN(S(C)(=O)=O)CC2)CC1	-2.459
O=C1NC[C@]2(CC[C@@H](C(=O)N3CCCC(O)C3)CC2)Oc2ccccc21 (some centres undefined)	-1.738
Cc1ccccc1CC(=O)N[C@@H]1CCC[C@@H](N2CCNC(=O)C2)[C@@H]1O	3.763
Cc1ccc(-c2cc(N)c(=O)n(C(C)C(=O)NC(C)C)n2)o1 (centres undefined)	26.87
CCN(C(=O)Cc1ccc(NCc2ncc[nH]2)cc1)c1ccccc1	52.94
CC(C)(C#N)C(=O)Nc1nccn1Cc1ccc(Br)cc1	15.16
Cc1ccsc1CN(Cc1ccccn1)CC(C)C	-11.16
COC1CCN(S(=O)(=O)NCC2COc3ccccc3C2)CC1 (centres undefined)	23.14
CN(C)c1cc(C2CCCNC2)ccn1.Cl.Cl (centres undefined)	40.71
COC(=O)N1CC2=CC(C)(C)COc3ccc(OC)c(c32)C1	31.49
Br.Cc1ccccc1OC1CCN(CC(=O)Nc2cnn(C)c2C)CC1	6.171
COc1ccc(N2CCC(NC(=O)c3sccc3C)CC2)cc1	-7.923

SMILES	Percent Effect [%]
CN(CCNC(=O)c1cnc(-c2ccccc2)nc1)S(C)(=O)=O	-18.18
O=C1CC(c2ccccc2C(F)(F)F)c2sc(N3CCOCC3)nc2N1 (centres undefined)	43.16
Cn1ncc2ccc(C3CCCN(Cc4cccs4)C3)nc21 (centres undefined)	-1.871
Nc1nc2c(s1)C(c1c(F)cccc1Cl)CC(=O)N2 (centres undefined)	103.5
N#Cc1cccc(S(=O)(=O)N2CCCCC2C(N)=O)c1 (centres undefined)	15.32
COc1ccc2c3c1CN(C(C)=O)CC3=CC(C)(C)CO2	9.21
COCCC(=O)N1Cc2nc3c(C)c(-c4cccs4)nn3c(O)c2C1	39.74
Cc1cc(C(N)=O)ccc1NC(=O)c1nc(N2CCCC2)ncc1Cl	105.8
CC(C)(C)c1n[nH]cc1CNCC1CCN(C2CC2)C1.Cl (centres undefined)	94.59
Cc1cnc(CN(C)C2CCN(Cc3sc(C)nc3C)C2)o1 (centres undefined)	-24.44
O=C(CNc1cc(-n2cnnn2)ccc1F)Nc1cc(F)ccc1F	3.475
CN1CC(=O)c2sc(NCCc3ccccc3)nc2C1	-47.63
Cc1ccc(NC2CCN(C(=O)CCc3ccco3)CC2)nn1	9.645
O=C(C[S+]([O-])Cc1csc(C2CCCC2)n1)NC1CCCC1 (centres undefined)	8.301
COc1nccnc1-c1cc(NC2CCNCC2)nc2[nH]ccc12	48.16
O=C(Nc1cccnc1)[C@H]1C[C@H]2OCC[C@H]2N(Cc2ccc(F)cc2)C1.O=C(O)C(F)(F)F.O=C(O)C(F)(F)F	11.11
COCC(O)CN1CCC(=O)N(CC=C(C)C)Cc2ccccc21 (centres undefined)	-1.382
CNC(=O)c1cc(NC(=O)Nc2cnn(CC(C)C)c2)ccc1F	69.74
CN(C)C(=O)C1(C)CN(Cc2cn(C)c3ccc(F)cc23)CCO1 (centres undefined)	20.08
COC(=O)[C@H](C)NC(=O)CSCc1nc2sc(C(C)C)cc2c(=O)[nH]1	57.77
Cc1cccc(SC2CCN(C(=O)CCCn3cnnn3)CC2)c1	50.26
COc1ccc(N(c2ccc(C)cc2)c2ccc(C(=O)O)s2)cc1	2.836
COc1cccc(OC)c1CNC(Cc1ccsc1)c1ccc(C)cn1 (centres undefined)	62.45
CN(Cc1nnc(C2CC2)o1)Cc1ccccc1-c1ccccc1	24.56
Cc1ccn(-c2ccccc2NCc2cccnc2)n1	-17.76
CCc1cc(C(=O)N2CCC3(CCCN(CC4CC4)C3=O)C2)cs1 (centres undefined)	1.27
